According to PubChem BioAssay AID2314 (National Center for Advancing Translational Sciences (NCATS), 2010):
The whole screen tested about 300,000 compounds, of which about 37,000 (12%) were called active. Shown is part of a subset that was picked to be rich in actives. Values without a mark were called inactive. Rule as the data show it: active = max response mostly above about 13% (no sharp cut-off); inactive = mostly below about 14%.

Experiment: Cycloheximide Counterscreen for Small Molecule Inhibitors of Shiga Toxin; also: read at 38.3 µM for the half of the compounds with a filed dose; 0% is about no effect
Settings: cell reporter, cycloheximide protein synthesis inhibition counterscreen; hits give high values
`CCOc1ccc2nc(Nc3nc4ccc(NC(C)=O)cc4s3)sc2c1` showed a max response of -1.98%.
With `COC(=O)c1c(NC(=O)CN(c2ccc(C)c(C)c2)S(C)(=O)=O)sc2c1CCCC2` the max response was -3.45%.
With `Cc1cccc(NC(=O)NC(=S)NC(=O)c2ccccc2)c1` the max response was 42.2% (active).
Compound `CNC(=S)N/N=C/c1ccc(OCc2ccccc2)c(Br)c1` has a max response of -5.52%.
In the case of `COc1ccccc1N1CC(C(=O)Nc2nnc(SCC(=O)NCC3CCCO3)s2)CC1=O` (configuration not stated), the max response is reported as 8.07%.
`CCN(CC)Cc1c(C(=O)N/N=C/c2cccc(OCc3ccc(F)cc3)c2)nnn1-c1nonc1N` gave a max response of 8.82%.
For `CN(Cc1cccs1)C(=O)Cc1c[nH]c2ccccc12`, the max response was 18.3% (active).
In the case of `COc1ccc(/C=C2\SC(=S)N(CCC(=O)Nc3cccc(C(=O)O)c3)C2=O)cc1OC`, the max response is reported as 1.51%.
`CCc1ccc(CN(C)C(=O)C2CCC(=O)N(Cc3cccc(OC)c3)C2)nc1` (configuration not stated) showed a max response of 4.36%.
In the case of `O=C(CNC(=O)c1ccc(F)cc1)c1ccccc1`, the max response is reported as 30% (active).
With `Cc1[nH]c2ccc(C(=O)N3CCN(C)CC3)cc2c1C` the max response was 28% (active).
Work on `Cc1sc2ncn(CC(=O)NCCCC(=O)NCc3ccc(F)cc3)c(=O)c2c1C` yielded a max response of -1.09%.
Work on `COc1cc(CN2CC(C)CC(C)C2)cc([N+](=O)[O-])c1O` (configuration not stated) yielded a max response of -0.873%.
In the case of `NC(=O)c1ccc(N2CCOCC2)nc1`, the max response is reported as 3.99%.
In the case of `CCCNC(=O)NCc1ccc(N2CCCC2=O)cc1`, the max response is reported as -2.06%.
Compound `Cc1ccc(S(=O)(=O)C2(S(=O)(=O)c3ccc(C)cc3)CCCC2)cc1` has a max response of -2.93%.
Work on `O=C(NCCN1CCOCC1)Nc1cccc(Cl)c1` yielded a max response of 20.1%.
Compound `Cc1cc(C)n2nc(C(=O)N(C)C(c3ccccc3)c3ccccc3)nc2n1` has a max response of -3.94%.
With `Cc1cc(C)nc(NS(=O)(=O)c2ccc(N/C=C\C(=O)c3cccs3)cc2)n1` the max response was 36.2% (active).
For `Cc1ccc(SC(CC(=O)c2ccc(C(C)(C)C)cc2)C(=O)O)cc1` (configuration not stated), the max response was 7.94%.
For `COC(=O)c1ccc(NC(=O)CSc2nnc(-c3ccncc3)n2C)cc1`, the max response was 0.526%.
In the case of `Cc1nc2ccccc2n1CC(O)c1ccccc1` (configuration not stated), the max response is reported as -1.62%.
With `CCc1cccc(CC)c1NC(=S)NCc1ccc2[nH]c(C)cc2c1` the max response was -2.68%.
`CCC(C)[C@H](NC(=O)N1CCn2c1nc1ccccc12)C(=O)NCc1ccc(OC)cc1` (some centres not stated) gave a max response of 7.87%.
For `CCCC(C(=O)NC1CCCC1)N(C(=O)Cn1nnc(-c2ccc(C)o2)n1)c1cccc(O)c1` (configuration not stated), the max response was -3.39%.
`Cc1cccc(N2CCN(C(C)C(=O)N3CCc4ccccc43)CC2)c1C` (configuration not stated) showed a max response of -5.33%.
For `Clc1ccccc1SCc1nc2ccccc2[nH]1`, the max response was 52.8% (active).
Work on `CC1(C)Cc2c(sc(NC(=O)C(=O)N3CCOCC3)c2C#N)CO1` yielded a max response of -9.16%.
`Cc1cccc(N2CCN(S(=O)(=O)c3ccc(-c4cc(C)no4)s3)CC2C)c1` (configuration not stated) showed a max response of -3.69%.
With `CCOCN(C(=O)Cn1c(C(C)O)nc2ccccc21)c1c(C)cccc1CC` (configuration not stated) the max response was -4.33%.
With `O=C(Nc1cccc(Cl)c1)Nc1ccccc1NS(=O)(=O)c1cccs1` the max response was 11% (active).
For `O=C(NCc1cccnc1)Nc1ccccc1F`, the max response was 6.78%.
Compound `CC(C)OC(=O)CN1CCN(c2ccc(Cl)cc2)CC1` has a max response of -1.75%.
With `COC(=O)c1sc2ncccc2c1OCc1ccc(Cl)cc1Cl` the max response was 4.4%.
In the case of `COCn1c(COc2ccccc2)nc2ccccc21`, the max response is reported as 36.4% (active).
Compound `CC1=NN(/C(=N\c2nnc(C)s2)Nc2ccccc2)[C@H](c2ccc(C)cc2)S1` has a max response of -0.911%.
Compound `CC(C)C(C)NC(=O)COc1nc2ccccc2nc1N(C)C1CCCCC1` (configuration not stated) has a max response of -4.63%.
With `CC(C)(C)NC(=O)C(=O)NN=C1CCCCCCC1` the max response was 17.4%.
In the case of `c1ccc(Cc2ccc(OCCn3ccnc3)cc2)cc1`, the max response is reported as 12%.
In the case of `CNC(=O)c1[nH]cnc1C(=O)N[C@@H](CC(C)C)C(=O)OCc1ccccc1`, the max response is reported as 0.929%.
With `CS(=O)(=O)c1ccccc1C(=O)Nc1ccc2sccc2c1` the max response was 1.56%.
In the case of `CCCCOc1ccc(-c2nnc(-c3ccco3)o2)cc1`, the max response is reported as 28.1% (active).
Compound `COC(=O)c1ccc(C(=O)OC)c(NC(=S)N2CCCCC2)c1` has a max response of 1.84%.
In the case of `COc1ccc(C2(C)NC(=O)N(CC(=O)c3ccc4c(c3)OCO4)C2=O)cc1` (configuration not stated), the max response is reported as 1.46%.
`CCOC(=O)C1CCN(S(=O)(=O)c2c(C)noc2C)CC1` showed a max response of -1.8%.
In the case of `COc1ccc(C(C(=O)NCC2CCCO2)N(C(=O)Cn2nnc3ccccc32)c2ccc(NC(C)=O)cc2)cc1OC` (configuration not stated), the max response is reported as -1.07%.
In the case of `CC1CN(C(=O)CCC(=O)NCc2cccnc2)c2ccccc2O1` (configuration not stated), the max response is reported as 0.76%.
In the case of `CSc1ccc(CNC(=O)c2ccc(NC(=O)C3=CSCCO3)cc2)cc1`, the max response is reported as 3.98%.
Compound `COc1cc(OC)c(C(=O)NCc2ccc3c(c2)OCO3)cc1OC` has a max response of -1.06%.
In the case of `O=C(NCc1ccccc1)C1=C[C@H](C2CC2)C[C@H](OCc2ccc(CO)cc2)O1`, the max response is reported as -2.61%.
For `COc1ccc(-n2ncc3c2CC(C)(C)CC3NC(=O)CCc2c(C)noc2C)cc1` (configuration not stated), the max response was 1.45%.
`CCO[C@@H]1OC(C(=O)NCc2nc3ccccc3[nH]2)=C[C@H](C2CCCCC2)[C@H]1CCCO` gave a max response of -1.94%.
For `COc1ccc(C(=O)NC(C)CCc2ccccc2)c(OC)c1` (configuration not stated), the max response was 25.4% (active).
With `Cc1ccc(S(=O)(=O)c2c[nH]c3ccc(Cl)cc3c2=O)cc1` the max response was -0.873%.
For `CSc1nnc2ccc(-c3ccc(C)cc3)nn12`, the max response was 8.85%.
`O=C(c1cc2ccccc2o1)N1CCN(c2cccc(C(F)(F)F)c2)CC1` showed a max response of -3.72%.
In the case of `Cc1ccc(S(=O)(=O)NCC(=O)N(CC(=O)NCC2CCCO2)c2cccc(F)c2)cc1` (configuration not stated), the max response is reported as 1.36%.
For `Clc1ccccc1-c1cc(COc2ccc3ccccc3c2)no1`, the max response was 6.98%.
Compound `C[C@H](C(=O)CC(=O)OC(C)(C)C)[C@H](O)c1ccc(C(F)(F)F)cc1` has a max response of 1.49%.
For `O=C(N/N=C/c1ccc2c(c1)OCO2)C(=O)N1CCCC1`, the max response was 46.6% (active).
Compound `Cc1cc(S(=O)(=O)N2CCOCC2)ccc1OCC(=O)N1CCOCC1` has a max response of 0.946%.
For `COc1ccc2nc(SCc3ccccc3)nc(C)c2c1`, the max response was 55.9% (active).
